Experimental data published in PubChem BioAssay (EPA / NIEHS).
“And” between values parts separate entries of the source, which are not always exact repeats. Equal entries are not always repeated. Where a structure was tested more than once in an assay, its records may differ in their call. The source made the active and inactive calls. How the source made its calls: active means hit-call score of the fitted dose curve at least 0.9, where 1 is the maximum; inactive means score below 0.9.

Assay: CCTE_Shafer_MEA_dev_network_spike_peak: CCTE's Neural Network Formation Assay for Mean Number of Electrodes in Network Spike, Shafer Lab (AID 2284049)
Protocol: CCTE_Shafer_MEA_dev assay is conducted using Axion Biosystems 48 well microelectrode array (MEA) plates and Maestro recording system. Each well of the MEA plate contains a grid of 16 microelectrodes embedded in the culture surface. Electrically active cells, such as neurons, can be cultured over the electrodes, and electrical activity in these cells can be recorded extracellularly. The spontaneous firing of neurons is captured from each electrode on a microsecond timescale providing both temporally and spatially precise data. […] The CCTE_Shafer_MEA_dev assay uses primary cultures of rat cortical neurons. Recordings are made on days post-plating 5, 7, 9 and 12. As these cultures mature over time, neural networks develop functional activity and form cohesive networks in which electrical activity can be highly coordinated. CCTE_Shafer_MEA_dev_network_spike_peak is 1 of 19 assay components of the CCTE_Shafer_MEA_dev assay. It measures the average number of electrodes participating at the peak of a network spike (the peak of a temporally-clustered group of action potential firing across multiple electrodes) during a recording in a microelectrode array (MEA) using Axion Biosystems Maestro 768 channel amplifier with the AxIS adaptive spike detector. To collapse across multiple recordings made on days post-plating 5, 7, 9 and 12, the trapezoidal area-under-the-curve of the component is calculated.Data from the assay component CCTE_Shafer_MEA_dev_network_spike_peak was analyzed into 1 assay endpoint. This assay endpoint, CCTE_Shafer_MEA_dev_network_spike_peak, was analyzed in the negative analysis fitting direction relative to DMSO as the negative control and baseline of activity. Using a type of functional reporter, gain or loss-of-signal activity can be used to understand electrical activity.
On the day prior to culture, each well was coated thoroughly with 150 uL of 0.05% polyethyleneimine (PEI, Sigma Cat P3143) in 50 mM HEPES (Sigma Cat H7523) at a pH of 8. The plate was incubated at 37C for one hour. PEI was rinsed out with 500 uL of sterile water three times. Plates were stored at 4C until the day of culture. This culture was plated at a seeding density of 1.5 x 10^5 cells/well on a 48-well MEA plate, prepared as described above. Cells were administered via a 25 uL media/laminin ([…]; Sigma Cat L2020-1MG) drop directly onto the microelectrode array, as adding the cells with the laminin results in better attachment than pre-coating with laminin. After 2 hours, an additional 475 uL of cortical media was added and the cells returned to the incubator. Exposure starts at day 0 of plating and is continued over twelve days of network development until the experiment is terminated. Cells are fed with fresh medium on DIV 5 and 9, following the recordings on those days. The entire volume of media in the well is exchanged and any vehicle or compound treatment is renewed. Complete details are found in OP-NHEERL/ISTD/SBB/TJS/2015-03-r0 (available on request, email shafer.tim@epa.gov). Measurement of the electrical activity is non-invasive, and recordings can be made from the same plate over multiple different days of the culture. In cortical neurons, this allows for the measurement of extracellular action potentials over the period during which networks form in the MEA plate.

Question: For `CCCSP(=O)(OCC)SCCC`, which AC50 is on record?
Answer: 50 µM (active) and 29.9 µM (active)

Question: Which AC50 does the source give for `COP(=O)(OC)C(O)C(Cl)(Cl)Cl` (stereo not given) here?
Answer: 75.4 µM (active) and 15 µM (active)

Question: Which outcome does the source give for `CCCSP(=O)(OCC)Oc1ccc(Br)cc1Cl` (stereo not given) here?
Answer: inactive

Question: Which AC50 does the source give for `CON=C(C(=O)OC)c1ccccc1CON=C(C)c1cccc(C(F)(F)F)c1` here?
Answer: 871 nM (active) and 742 nM (active)

Question: For `CCCCSP(=O)(SCCCC)SCCCC`, which AC50 is on record?
Answer: 31.8 µM (active) and 16 µM (active)

Question: With `CC[C@H](C)[C@H]1O[C@]2(C=C[C@@H]1C)C[C@@H]1C[C@@H](C/C=C(\C)[C@@H](O[C@H]3C[C@H](OC)[C@@H](O[C@H]4C[C@H](OC)[C@@H](NC)[C@H](C)O4)[C@H](C)O3)[C@@H](C)/C=C/C=C3\CO[C@@H]4[C@H](O)C(C)=C[C@@H](C(=O)O1)[C@]34O)O2` as the molecule, how does the AC50 read?
Answer: 106 nM (active) and 9.12 nM (active)

Question: For `CC(=NC#N)N(C)Cc1ccc(Cl)nc1`, which outcome is on record?
Answer: inactive

Question: Which AC50 does the source give for `COP(=O)(OC)OC(Br)C(Cl)(Cl)Br` (stereo not given) here?
Answer: 9.05 µM (active) and 11.9 µM (active)

Question: Which outcome does the source give for `CCOP(=S)(OCC)SCCSCC` here?
Answer: inactive

Question: Which AC50 does the source give for `C[Si](Cn1cncn1)(c1ccc(F)cc1)c1ccc(F)cc1` here?
Answer: 4.71 µM (active)

Question: Which outcome does the source give for `CN1COCN(Cc2cnc(Cl)s2)C1=N[N+](=O)[O-]` here?
Answer: inactive

Question: For `C=C(C)[C@H]1Cc2c(ccc3c2O[C@@H]2COc4cc(OC)c(OC)cc4[C@@H]2C3=O)O1`, which AC50 is on record?
Answer: 24.9 nM (active) and 16.5 nM (active)

Question: With `CC(C)=CC1C(C(=O)OCN2C(=O)C3=C(CCCC3)C2=O)C1(C)C` (stereo not given) as the molecule, how does the AC50 read?
Answer: 1.98 µM (active)

Question: With `CCOP(=S)(OCC)OC(Cl)C(Cl)(Cl)Cl` (stereo not given) as the molecule, how does the AC50 read?
Answer: 50 µM (active) and 20.2 µM (active)

Question: With `CCOP(=S)(OCC)Oc1ccc([N+](=O)[O-])cc1` as the molecule, how does the outcome read?
Answer: inactive

Question: Which AC50 does the source give for `CCOP(=S)(Oc1cnc(C(C)(C)C)nc1)OC(C)C` (stereo not given) here?
Answer: 85.8 µM (active) and 13 µM (active)

Question: With `CN(C)[C@@H]1C(=O)C(C(N)=O)=C(O)[C@@]2(O)C(=O)C3=C(O)c4c(O)cccc4[C@@](C)(O)[C@H]3[C@H](O)[C@@H]12` as the molecule, how does the AC50 read?
Answer: 50 µM (active)

Question: With `CCOP(=S)(OCC)Oc1cc(C)nc(C(C)C)n1` as the molecule, how does the outcome read?
Answer: inactive

Question: And the AC50?
Answer: 50 µM (active)

Question: Which AC50 does the source give for `CC(C)[C@H](C(=O)O[C@H](C#N)c1cccc(Oc2ccccc2)c1)c1ccc(Cl)cc1` here?
Answer: 4.07 µM (active)

Question: For `CC1=NNC(=O)N(/N=C/c2cccnc2)C1`, which outcome is on record?
Answer: inactive

Question: With `CCOP(=O)(NC(C)C)Oc1ccc(SC)c(C)c1` (stereo not given) as the molecule, how does the outcome read?
Answer: inactive

Question: And the AC50?
Answer: 51 µM (active)

Question: Which AC50 does the source give for `CCOP(=S)(OCC)Oc1ccc2c(C)c(Cl)c(=O)oc2c1` here?
Answer: 50 µM (active)

Question: Which outcome does the source give for `CSC1=N[C@@](C)(c2ccccc2)C(=O)N1Nc1ccccc1` here?
Answer: inactive

Question: For `CC(Oc1cccc(Cl)c1)C(=O)O` (stereo not given), which outcome is on record?
Answer: inactive

Question: Which outcome does the source give for `CCOC(=O)CC(SP(=O)(OC)OC)C(=O)OCC` (stereo not given) here?
Answer: inactive

Question: With `C#CCC1=C(C)C(OC(=O)C2C(C=C(C)C)C2(C)C)CC1=O` (stereo not given) as the molecule, how does the outcome read?
Answer: inactive

Question: With `COP(=O)(NC(C)=O)SC` (stereo not given) as the molecule, how does the outcome read?
Answer: inactive

Question: For `CCOP(=O)(SC(C)CC)N1CCSC1=O` (stereo not given), which outcome is on record?
Answer: inactive

Question: Which AC50 does the source give for `O=[N+]([O-])c1cc(C(F)(F)F)c(Cl)c([N+](=O)[O-])c1Nc1ncc(C(F)(F)F)cc1Cl` here?
Answer: 1.06 µM (active)

Question: For `CCOP(=O)(OCC)Oc1cc(C)nc(C(C)C)n1`, which outcome is on record?
Answer: inactive

Question: For `CC(C)N(C(=O)SCC(Cl)=C(Cl)Cl)C(C)C`, which AC50 is on record?
Answer: 15 µM (active)

Question: With `S=C1NCCN1` as the molecule, how does the outcome read?
Answer: inactive

Question: For `C[N+]1(C)CCCCC1`, which AC50 is on record?
Answer: 15 µM (active)
